One experiment deals with PPARa:RXRa (NR concentration 270 nM, RXRa partner concentration 90 nM). The experiment can be described thus: PBM binding z-score (relative to random genomic background probes); higher = stronger binding; sequences stand for … in GC…GCGATTGACAGCGTAGAATGAAGG
Put shortly: (§1)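 Binding z-scores were set against random background probes. The data came from custom Agilent 4×180K protein-binding microarrays carrying double-stranded probes with 34-nt variable regions, incubated 1 h with ligand-free nuclear receptor dimers. Partner-specific antibodies detected binding, and scanned fluorescence was regression-normalized.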
Turning to ATATGTAGGTTAGCTGGGGTCGTTCAGACTAGGC, the PBM binding z-score amounted to 3.82.
Sequence ACTATTAGTGGACTTAGGGCAACCGATACGACGC had a PBM binding z-score of -0.455.
The same measure, in the same setting: to CGTCCAAGGTCATGGTCAGTGAAAGAGACTCGAA belongs 5.74; to TCTTGTTGATCAAGCAGGTTAAGAAAGCCTGAGT, 0.497.
As to GTACCAAGGTGAATAGATCGTTGATGAGTAGGCG, the PBM binding z-score was 0.852.
For GCTCGAAGGACAAGGTCAGAGCTTTGTCCGTAGA, the PBM binding z-score stood at 2.56.
TCGAGTAGGTTACCAATGGGGCATACAGCTTTCT showed a PBM binding z-score of 1.18.
The sequence GCTGCTAGGTCACGTTGGTCAGCTAACGGGTACG showed a PBM binding z-score of 3.5.
On the same count and under the same terms, as for CGTCCAAGGTCAGCAGGTCTGTGAAAGCGACGTG, the figure is 4.16; as for ACTTACGGGTCAACGAGGATATAGCACGCGTATA, 5.43.
Sequence CTACCAAGGTGAACAAGGTGGTTGATTACTATTC showed a PBM binding z-score of 1.21.
GGAACGAGTGCAAAGTTGATAGCATCTGTCGACG came in with a PBM binding z-score of 1.8.
For CGTCCAAGGTCAGCATGTCAGTGAAAGCGACGTG, the PBM binding z-score came out at 4.07.
ATATGTAGGTTTGCTGGGGTCATTCAGACTAGGC: the PBM binding z-score came to 4.53.
TCTAGCAGGCCAGAGGGTCAATCAAGAGGTACGG registered a PBM binding z-score of 2.66.
Still for that read-out and setting: to GATGCTAGGTCAACTGATGGTCAGCTAAAGCTCG belongs 3.62.
GCTATTAGTTAAAAGGGCAACCGAATGATTCTCG gave a PBM binding z-score of 2.02.
Sequence ATCTCTAGCTAAAGATAGTTCAGTGAATGCAAAT came in with a PBM binding z-score of 0.345.
GATACAGGTTCAGCTAGAGGCCAGAGTATGGAAA gave a PBM binding z-score of 1.29.
CCTTACGGGTCACTCCAGGTTAAAGCATCGGAGT returned a PBM binding z-score of 4.59.
On to TCTTGTAGATCAAAGGTTAAGAATGCCGAAGCCT, for which the PBM binding z-score turned out to be 4.68.
Same read-out and setting: as for TAGCCTAGGTCTGATCGGGCCAGTATACGCTATA, the figure is -0.144; as for ACTAGCAGGCCATGTTTGGGTCACTCAAACAAAG, 1.31.
As to GCTGCTAGGTCAAGTTGGTCAGCTAACGGGTACG, the PBM binding z-score came to 3.64.
In turn, CAAACTACGTCAAGAGGTCAAAGTCCGCTTCCCG yielded a PBM binding z-score of 5.09.
As for AGTTACGGGTCAACGAGGTTATAGCACGCGTATA, the PBM binding z-score was 5.63.
For the sequence ATCGCTAGGTAAAGTTCAGTGAAAGATCGATAGA, the PBM binding z-score came to 1.81.
As to GCTGCTAGGTAAACTGATGGTCAGCTAAAGCTCG, the PBM binding z-score was -0.566.
Sequence TCATATAGGTAAATGCTAGGTGCAAGTCCGATCT showed a PBM binding z-score of 1.05.
On the same count and under the same terms, to CGTCCTAGGTCAAGGTCAGTGAAAGAGACTCGAA belongs 4.87; to GCATATAGGTAATAAAAGGTGAAAGTCCGATTGT, 2.47; to GCGACTGGGGCATCAGCAGGTCACCATAACTTAA, 2.79.
In turn, CCTCGGAGGACAGAAGCTCAGAGCTGTCCGCTTT gave a PBM binding z-score of -1.83.
TCTATTAGTTGAAGGGCAAGCGACGAGTCCGTTT: the PBM binding z-score was determined as 1.04.
TGTCAAAGTTCAAACGTAACGTAAGTATCCACAC registered a PBM binding z-score of 5.43.
Regarding CCTTACGGGTCACTGCAGGTTATAGCATCGGAGT, the PBM binding z-score is 4.88.
In the case of CTAACTAGGTCAGAACAGGACAGTGAAGGATGAT, the PBM binding z-score was determined as 3.16.
For the sequence TCTCGGAGGACACGATAGGTCAGAGCTCGACATC, the PBM binding z-score was found to be 1.5.
On the same count and under the same terms, as for AAACCAAGGTGATCGTGAGGTCGTTGATACTAAC, the figure is 1.54; as for CATACAGGGTCAGCTAGGCCAGAGTAGGGACGGC, 4.64.

The next experiment has as its system PPARg:RXRa (NR concentration 180 nM, RXRa partner concentration 90 nM). The experiment is described as above. Put shortly:
as §1
The sequence ATATGTAGGTTAGCTGGGGTCGTTCAGACTAGGC showed a PBM binding z-score of 3.96.
ACTATTAGTGGACTTAGGGCAACCGATACGACGC displayed a PBM binding z-score of 0.923.
On the same count and under the same terms, as for CGTCCAAGGTCATGGTCAGTGAAAGAGACTCGAA, the figure is 5.32; as for TCTTGTTGATCAAGCAGGTTAAGAAAGCCTGAGT, -0.685; as for GTACCAAGGTGAATAGATCGTTGATGAGTAGGCG, 0.853.
On the same count and under the same terms, as for GCTCGAAGGACAAGGTCAGAGCTTTGTCCGTAGA, the figure is 0.738; as for TCGAGTAGGTTACCAATGGGGCATACAGCTTTCT, 0.984; as for GCTGCTAGGTCACGTTGGTCAGCTAACGGGTACG, 3.91.
For CGTCCAAGGTCAGCAGGTCTGTGAAAGCGACGTG, the PBM binding z-score was 2.65.
Take ACTTACGGGTCAACGAGGATATAGCACGCGTATA: the PBM binding z-score is 5.
CTACCAAGGTGAACAAGGTGGTTGATTACTATTC displayed a PBM binding z-score of 0.492.
GGAACGAGTGCAAAGTTGATAGCATCTGTCGACG gave a PBM binding z-score of 2.13.
CGTCCAAGGTCAGCATGTCAGTGAAAGCGACGTG: the PBM binding z-score stood at 2.43.
ATATGTAGGTTTGCTGGGGTCATTCAGACTAGGC gave a PBM binding z-score of 2.69.
On to TCTAGCAGGCCAGAGGGTCAATCAAGAGGTACGG, for which the PBM binding z-score was 1.61.
On the same count and under the same terms, as for GATGCTAGGTCAACTGATGGTCAGCTAAAGCTCG, the figure is 2.79; as for GCTATTAGTTAAAAGGGCAACCGAATGATTCTCG, 1.84.
In turn, ATCTCTAGCTAAAGATAGTTCAGTGAATGCAAAT had a PBM binding z-score of 0.318.
For the sequence GATACAGGTTCAGCTAGAGGCCAGAGTATGGAAA, the PBM binding z-score is 0.495.
The sequence CCTTACGGGTCACTCCAGGTTAAAGCATCGGAGT gave a PBM binding z-score of 3.59.
With TCTTGTAGATCAAAGGTTAAGAATGCCGAAGCCT, the PBM binding z-score stood at 7.84.
Turning to TAGCCTAGGTCTGATCGGGCCAGTATACGCTATA, the PBM binding z-score came out at 0.0558.
On to ACTAGCAGGCCATGTTTGGGTCACTCAAACAAAG, for which the PBM binding z-score is 0.145.
For the sequence GCTGCTAGGTCAAGTTGGTCAGCTAACGGGTACG, the PBM binding z-score turned out to be 2.48.
As for CAAACTACGTCAAGAGGTCAAAGTCCGCTTCCCG, the PBM binding z-score came out at 3.07.
In the case of AGTTACGGGTCAACGAGGTTATAGCACGCGTATA, the PBM binding z-score was 5.57.
Same read-out and setting: to ATCGCTAGGTAAAGTTCAGTGAAAGATCGATAGA belongs 1.85; to GCTGCTAGGTAAACTGATGGTCAGCTAAAGCTCG, -0.301; to TCATATAGGTAAATGCTAGGTGCAAGTCCGATCT, 0.562.
CGTCCTAGGTCAAGGTCAGTGAAAGAGACTCGAA: the PBM binding z-score came to 4.31.
Consider GCATATAGGTAATAAAAGGTGAAAGTCCGATTGT, for which the PBM binding z-score came to 1.65.
GCGACTGGGGCATCAGCAGGTCACCATAACTTAA had a PBM binding z-score of 2.16.
Same read-out and setting: to CCTCGGAGGACAGAAGCTCAGAGCTGTCCGCTTT belongs -0.876.
The same measure, in the same setting: to TCTATTAGTTGAAGGGCAAGCGACGAGTCCGTTT belongs 0.0198.
In turn, TGTCAAAGTTCAAACGTAACGTAAGTATCCACAC came in with a PBM binding z-score of 8.29.
Same read-out and setting: to CCTTACGGGTCACTGCAGGTTATAGCATCGGAGT belongs 3.68.
Still for that read-out and setting: as for CTAACTAGGTCAGAACAGGACAGTGAAGGATGAT, the figure is 6.17; as for TCTCGGAGGACACGATAGGTCAGAGCTCGACATC, 0.595; as for AAACCAAGGTGATCGTGAGGTCGTTGATACTAAC, 0.386.
CATACAGGGTCAGCTAGGCCAGAGTAGGGACGGC had a PBM binding z-score of 3.58.

Values taken from the supplement of paper PMC6555819.
